Bioassay records as filed in PubChem.
Rows were chosen to be rich in hits. Some 3.6% of all compounds tested hit in one or more screens of this group.
Pf apPOL inh: Pf-apPOL DNA polymerase inhibition | Recombinant Pf-apPOL, molecular beacon fluorescence, 1.5 h | inhibition, % at 10 µM | AID 1794808 | actives 0.25% (n = 210,000)
mHTT CaM bind: disrupts binding of mutant huntingtin to calmodulin; AlphaScreen His-mHTT/GST-CaM binding, luminescence; inhibition, % at 15 µM; actives 3.6% (n = 190,000); AID 1671202;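 also: 0% = both proteins with DMSO and 100% = one protein alone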
Active calls of the source: *; . = not tested or not shown. Rule as the data show it: active = inhibition above about 50%; inactive = the rest.

SMILES	Pf apPOL inh	mHTT CaM bind
Oc1ccc(C2CC3CCC2C3)cc1O (stereo not drawn)	-2	54*
CCOc1cc(/C=C2/SC(=O)NC2=O)ccc1Oc1ccc([N+](=O)[O-])cc1[N+](=O)[O-]	-7	42
O=S(=O)(c1ccc(-c2csc(=Nc3ccccc3)n2CCCO)cc1)N1CCOCC1	-9	43
CCOC(=O)c1c(-c2ccccc2)oc2cc(Br)c(OS(C)(=O)=O)cc12	-4	-33
O=S(=O)(c1ccc(Cl)cc1)n1c(SCc2cccnc2)nc2ccccc21	-6	18
CC(O)CNc1c([N+](=O)[O-])c(=O)n(C)c2ccccc12 (stereo not drawn)	70*	-1
O=C(Nc1cccc([N+](=O)[O-])c1)c1c(F)cccc1Cl	-7	2
CCCN1C(=O)Cc2cc(C(=O)N3CCN(c4ccc(C)cc4)CC3)ccc21	-5	38
CC/C(C)=C1\C(=O)NN(c2ccc(Br)cc2)C1=O	-1	74*
Cc1c(Cl)cccc1NC(=O)CN1CCc2ccccc2C1C(=O)N1CCC(C)CC1 (stereo not drawn)	-6	69*
Cc1ccc2c(c1)NC(=O)C(C(=O)NC1CCCCCCC1)O2 (stereo not drawn)	-2	-4
CCOc1cc(C)nc(N2CCOCC2)n1	-3	-3
COc1cccc(C2CC(=O)Nc3n[nH]c(-c4ccc(Cl)cc4)c32)c1 (stereo not drawn)	3	34
Cc1ccc(F)cc1S(=O)(=O)NCCC1CCN(C(=O)c2ccccc2)CC1	2	54*
CCOc1ccc(N2C(=O)CSC2c2ccccc2Br)cc1 (stereo not drawn)	-2	-1
CCOCC(=O)N1CCCC(c2ccnc(Nc3cccc(F)c3)n2)C1 (stereo not drawn)	-4	62*
C=CCNC(=O)C1CCN(C(=O)c2cc3ccsc3n2Cc2ccc(Cl)cc2)CC1	-4	14
COc1nc(-c2cccs2)cc(-c2ccc(C)cc2)c1C#N	53*	-36
Cc1ccc(CC(=O)N2CCC(COc3ccc(C(=O)NC(C)C)cc3)CC2)cc1	-3	0
CN(C)/C(=C1/c2cc([N+](=O)[O-])ccc2-c2c1cc([N+](=O)[O-])cc2[N+](=O)[O-])N1CCOCC1	-12	57*
CNC(=O)N1CCCC(c2cccc(C(=O)N3CCN(c4ccccc4)CC3)c2)C1 (stereo not drawn)	-7	-1
CC(C)c1noc(C2CCCCN2Cc2ccc(N(C)C)cc2)n1 (stereo not drawn)	4	54*
CC(O)(CNC(=O)NC(c1ccccc1)c1ccccc1)c1ccccc1 (stereo not drawn)	-6	-21
O=C1N=C(N2CCOCC2)S/C1=C\c1ccc(-c2ccccc2)o1	-2	80*
COc1cc2c(cc1OC)C(COc1cccc(C(F)(F)F)c1)N(C(=O)C(C)C)CC2 (stereo not drawn)	-1	96*
SMILES	Pf apPOL inh	mHTT CaM bind
Cc1ccccc1CNC(=O)C1(C)CCCN(S(=O)(=O)c2ccc(F)c(Cl)c2)C1 (stereo not drawn)	-2	84*
CCC(=O)N1CCc2ccccc2C1C(=O)NCc1ccccc1Br (stereo not drawn)	-3	-6
Cc1cc2c(N3CCCC(C(=O)NCCN4CCCCCC4)C3)nccc2s1 (stereo not drawn)	-5	100*
Cc1ccc(-c2cn3cc(C(=O)NC(C)c4cccnc4)ccc3n2)cc1 (stereo not drawn)	0	51*
COc1cc(OC)c(OC)cc1C=C1Oc2c(ccc3c2CN(CCN2CCOCC2)CO3)C1=O	-9	30
CC1=Nc2ccccc2NC(=O)C1Cc1ccccc1 (stereo not drawn)	-9	91*
Cn1cc(C(=O)Nc2ccc3c(c2)CCC3)c2ccccc2c1=O	2	50*
Cn1c(N2CCC(C(=O)Nc3ccccc3)CC2)cc(=O)n(C)c1=O	-1	42
CC(C)N(C(=O)c1ccccc1F)C(C)C	-6	82*
O=C(O)C1CSC(c2cccc([N+](=O)[O-])c2)N1 (stereo not drawn)	2	4
CC(C)(C)C(=O)N1CCN(Cc2ccc3c(c2)OCO3)CC1	-10	.
COc1cccc2c1NC(c1ccccc1[N+](=O)[O-])C1CC=CC21 (stereo not drawn)	-1	73*
CCOc1ccc2c(c1)C(=O)c1cc(OCC(=O)O)ccc1-2	-1	2
Cc1sc(C(=O)N2CCCC2)c2ncnc(NCc3ccc(F)c(Cl)c3)c12	4	100*
Cn1ccc2c(cc(C(=O)NCc3cccc(C(F)(F)F)c3)n2C)c1=O	2	0
CC(=O)C1=C(C)NC(SCC(=O)c2ccc([N+](=O)[O-])cc2)=C(C#N)C1c1ccccc1 (stereo not drawn)	-4	59*
CCOC(=O)C1=C(C)c2ccccc2OC1(CC)C(=O)OCC (stereo not drawn)	-4	-50
O=C(O)CCN1C(=O)C(=Cc2ccc([N+](=O)[O-])o2)SC1=S	50*	44
O=C(c1cc(-c2ccco2)[nH]n1)N1CCC(COCc2ccccc2)CC1	0	59*
O=C(CCc1c(-c2ccc(Br)cc2)nc2ccccn12)N1CCOCC1	5	-1
CNC(=O)C1CCN(c2nc3ccc(-c4ccc(OC)cc4)nc3s2)CC1	1	15
Cc1ccc(Cl)cc1NC(=O)CN1C(=O)CCCc2ccccc21	-3	-1
CCc1ccc(C(C)NC(=O)c2ccccn2)cc1 (stereo not drawn)	-11	-1
COc1ccc(C2Nc3c(cccc3C(F)(F)F)C3C=CCC32)cc1[N+](=O)[O-] (stereo not drawn)	-9	38
Cc1nc2c(C(=O)NCCc3ccccc3)cnn2c(C)c1Cc1ccc(F)cc1	-4	80*
SMILES	Pf apPOL inh	mHTT CaM bind
Cc1cccc(N2CCN(C(=O)c3ccc(-c4cccnc4)nc3)CC2)c1C	0	64*
COc1cc(/C=C2\C(=O)ON=C2C)cc(Cl)c1OCc1ccccc1	-1	91*
COC(=O)C1OC(O)C(O)C(O)C1O (stereo not drawn)	96*	.
CC1=Nc2cc(C(=O)NCCN3CCOCC3)ccc2Sc2ccc(Cl)cc21	-20	39
Cn1nc(NC(=O)c2ccc(F)cc2Cl)c2c1NC(=O)CC2c1ccco1 (stereo not drawn)	-4	-10
CCCCN(C)Cc1c(F)cccc1F	-5	-9
Cc1nn(-c2ccccc2)c2sc(C(=O)NC(C)C)cc12	0	1
COc1cc2c(cc1S(N)(=O)=O)S(=O)(=O)NCN2	-1	-3
CCCNC(=O)Nc1ccc(C(=O)O)cc1	-1	-5
COc1ccc(-c2ccccc2[C@H]2[C@@H]3C=CCC[C@@]3(C)C(=O)N2Cc2ccccc2)cc1	-3	67*
CCCOc1ccccc1/C=c1\sc2ncnn2c1=O	-8	-6
O=C(Nc1ccccc1C(F)(F)F)OCCCN1CCC2(CCC(c3ccccc3)CC2)C1=O (stereo not drawn)	0	93*
O=[N+]([O-])c1ccc(N2CCCCC2)nc1	3	7
COc1cccc(-c2cc3n(n2)CCCN(C(=O)Cc2ccccc2OC)C3)c1	-2	16
COc1ccc(/C=C2/C(=O)N(c3cccc(Cl)c3)N=C2C)cc1[N+](=O)[O-]	0	18
O=C(C1CCCC1)N1CC(c2nc(-c3ccccc3)no2)C2(CCOCC2)C1 (stereo not drawn)	-6	11
Cc1oc(C)c(S(=O)(=O)NC(C)C)c1C(=O)NCc1ccco1	2	-8
CC(=O)N1c2ccccc2NC2=C(C(=O)CC(C)(C)C2)C1c1ccc([N+](=O)[O-])o1 (stereo not drawn)	1	2
CC(C)C1C(=O)N(Cc2cn(Cc3ccco3)nn2)CCS(=O)(=O)N1Cc1ccc(-c2ccc(Cl)c(Cl)c2)cc1 (stereo not drawn)	-10	83*
